Sampled rows, rich in hits. Any-hit rate of the full collection: about 2.9%.
SNCA expr inh = Primary qHTS assay for inhibitors of alpha-synuclein gene (SNCA) expression; HEK-293 SNCA-luciferase knock-in, luminescence, 24 h; Potency, µM (doses to about 57.2 µM), for inactives: top-dose activity change, negative = inhibition, hits mostly inhibitors; 140,000 compounds, 0.17% hits; AID 1671194, 2021;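 note: potency is the fitted concentration of half-maximal effect; plate controls were DMSO cells for no effect and cell-free wells for full effect; nearly all actives have a fitted effect of over 45% in size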
KDM5B inh = Primary screen for KDM5B Histone Demethylases FDH-coupled qHTS. Lysine-specific demethylase 5B (Homo sapiens), Q9UGL1. KDM5B demethylase, FDH-coupled NADH fluorescence (FDH is formaldehyde dehydrogenase). Potency, µM (highest dose often 57.7 µM), hits mostly inhibitors. 220,000 compounds, 2.6% hits. AID 1347165, 2019; note: potency is the fitted concentration of half-maximal effect; 0% is about no effect; nearly all actives have a fitted effect of over 70% in size
Target sequence (Q9UGL1 whole entry, looked up): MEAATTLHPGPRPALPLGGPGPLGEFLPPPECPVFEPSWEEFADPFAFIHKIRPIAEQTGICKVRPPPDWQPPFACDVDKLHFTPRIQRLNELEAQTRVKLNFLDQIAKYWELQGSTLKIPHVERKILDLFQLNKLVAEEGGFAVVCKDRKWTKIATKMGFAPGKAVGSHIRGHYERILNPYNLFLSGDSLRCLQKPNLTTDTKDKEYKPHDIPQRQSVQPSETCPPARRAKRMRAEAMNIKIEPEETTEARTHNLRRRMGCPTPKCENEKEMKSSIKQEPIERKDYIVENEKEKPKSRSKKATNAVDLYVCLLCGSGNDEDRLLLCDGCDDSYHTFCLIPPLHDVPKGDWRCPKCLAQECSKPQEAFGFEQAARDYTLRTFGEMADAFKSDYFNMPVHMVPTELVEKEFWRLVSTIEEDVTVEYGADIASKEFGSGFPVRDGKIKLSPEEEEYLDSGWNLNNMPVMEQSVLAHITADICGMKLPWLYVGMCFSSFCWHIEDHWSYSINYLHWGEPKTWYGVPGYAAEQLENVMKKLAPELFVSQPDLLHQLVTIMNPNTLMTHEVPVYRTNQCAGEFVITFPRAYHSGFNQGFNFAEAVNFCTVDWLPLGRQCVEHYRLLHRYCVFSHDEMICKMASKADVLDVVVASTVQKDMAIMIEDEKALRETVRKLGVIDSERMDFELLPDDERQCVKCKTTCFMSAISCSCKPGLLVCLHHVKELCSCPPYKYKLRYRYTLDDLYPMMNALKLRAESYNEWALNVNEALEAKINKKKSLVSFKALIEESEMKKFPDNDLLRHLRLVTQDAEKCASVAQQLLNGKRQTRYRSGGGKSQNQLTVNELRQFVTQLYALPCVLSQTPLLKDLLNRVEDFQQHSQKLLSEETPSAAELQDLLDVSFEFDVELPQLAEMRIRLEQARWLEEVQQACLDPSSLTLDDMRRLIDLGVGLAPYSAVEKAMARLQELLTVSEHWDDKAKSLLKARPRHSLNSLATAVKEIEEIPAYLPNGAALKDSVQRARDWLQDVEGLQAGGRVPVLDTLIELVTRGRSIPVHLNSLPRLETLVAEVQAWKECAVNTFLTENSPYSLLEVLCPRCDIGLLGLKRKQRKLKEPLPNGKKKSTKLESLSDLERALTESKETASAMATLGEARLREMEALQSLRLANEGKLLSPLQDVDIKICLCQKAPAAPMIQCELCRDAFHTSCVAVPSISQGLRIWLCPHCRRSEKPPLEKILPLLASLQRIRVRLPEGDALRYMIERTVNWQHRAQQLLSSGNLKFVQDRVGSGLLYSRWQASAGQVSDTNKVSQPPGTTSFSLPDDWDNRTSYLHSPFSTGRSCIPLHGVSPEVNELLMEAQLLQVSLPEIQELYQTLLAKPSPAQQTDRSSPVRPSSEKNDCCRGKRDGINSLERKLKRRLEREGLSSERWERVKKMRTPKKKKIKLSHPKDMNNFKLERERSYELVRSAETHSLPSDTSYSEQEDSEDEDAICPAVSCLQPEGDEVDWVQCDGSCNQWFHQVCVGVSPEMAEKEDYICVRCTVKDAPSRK
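KDM5BΔAP (200 nM final) in 50 mM HEPES pH 7.5, 0.01% Tween-20 was preincubated 10 min at RT with compound over a concentration range. Substrate mix (H3K4me3 12.5 µM, α-KG 25 µM, Fe²⁺, ascorbate, NAD⁺, FDH) was added, and NADH fluorescence change over 30 min gave dose-response curves.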
SNCA viab count = GF-AFC viability counterscreen for inhibitors of alpha-synuclein gene (SNCA) expression; HEK-293-SNCA-luc viability, GF-AFC fluorescence, 24 h; Potency, µM (titrated, usually from 57.1 µM), inactives show top-dose activity change, negative = cytotoxicity, actives largely listed as cytotoxic; 150,000 compounds, 0.12% hits; AID 1671193, 2021;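 note: potency is the fitted concentration of half-maximal effect; 0% = DMSO-treated cells and -100% = medium-only wells without cells; nearly all actives have a fitted effect of over 30% in size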
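HEK-293-SNCA-luc cells (1500/well) plated 24 h, then exposed 24 h to a dilution series; GF-AFC added 30 min at 37C, fluorescence 405/540 nm; normalised to medium-only and DMSO wells, Hill fit.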
IP6K1 inhibitor = Primary qHTS assay for small molecule inhibitors of Inositol hexaphosphate kinase 1 (IP6K1); Inositol hexakisphosphate kinase 1 (Homo sapiens), Q92551; IP6K1 kinase, ADP-Glo luminescence, 2 h; active compounds read low; activity change, % (series mostly up to about 58 µM); 140,000 compounds, 0.81% hits; AID 1645851, 2021; in the data active = activity change below about -25%; note: % is set by controls: 0 for no effect and ±100 for the full control effect
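ADP-Glo luminescence measures ADP made by human IP6K1 during a 2 h RT reaction with ATP/IP6 (mix at 1.3 mM/130 uM); top library doses 57.5 and 19.1 uM final.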
Active calls of the source: *; i = inactive; u = inconclusive; x = not tested or not shown; [ ] = dose if it differs, or a comment. Unless noted, calls come from the whole dose curve; as a rule, active = well fitted curve in the direction sought with a large enough effect; inconclusive = small, poorly fitted or top-dose-only effect, or another doubt; inactive = no such curve, though single readings can be large; an effect the other way counts as inactive or inconclusive.

SMILES	SNCA expr inh	KDM5B inh	SNCA viab count	IP6K1 inhibitor
Cn1cccc1CN1CCC2(CC1)CC(=O)c1ccccc1O2	143%[87.6 µM]	25µM*	0%[87.6 µM]	3
Cc1noc(-c2cccn3c(CNC(=O)c4cccnc4)nnc23)n1	1%	28µM*	5%	-5
O=C(OCC(F)(F)F)c1cc([N+](=O)[O-])cc([N+](=O)[O-])c1	x	i	x	x
CCc1noc(-c2cn(C3CCN(C(=O)c4cccc(Cl)c4)CC3)nn2)n1	u	i	-5%	25
Cc1nnc([C@H]2CCN(C(=O)c3ccc4c(c3)OCO4)C2)o1	0%[87.6 µM]	i	-10%[87.6 µM]	6
C1=C(c2nc(-c3cncnc3)cc3c2ccn3Cc2cccnc2)CCOC1	9%[87.6 µM]	u	-5%[87.6 µM]	0
Cc1cccc(C)c1-c1nc(C(=O)N2CCCC2)n2ccccc12	0%[87.6 µM]	40µM*	2%[87.6 µM]	11
Cc1noc([C@@H](C)NC(=O)Nc2ccc(Cl)cc2)c1C(=O)O	130%[87.6 µM]	40µM*	7%[87.6 µM]	-25
Cc1cccc(NC(=O)N2CCC3(CC2)CC(N(C)Cc2ccccc2)CCO3)c1 (centres undefined)	42%	i	-10%	9
CCOc1ccccc1NC(=O)CCc1nc(-c2ccc(C)n(C(C)C)c2=O)no1	x	i	x	x
COC[C@@H]1CN(C(=O)c2cccc3[nH]ccc23)C[C@H]1c1nc(C)no1	5%	20µM*	0%	-6
Cc1csc(CN2CCCC(c3n[nH]c(=O)n3-c3ccccc3)C2)n1 (centres undefined)	4%	i	-1%	6
O=C(c1nc(-c2ccc(F)cc2)c2cnccn12)N1CCCC1	1%[87.6 µM]	32µM*	10%[87.6 µM]	2
CCOc1ccccc1C(=O)N1[C@@H]2CC[C@H]1CC(NC(=O)c1ccncc1)C2 (some centres undefined)	1%	i	-18%	14
CN1CCC2(C1)CN(CC1CCOCC1)c1ccc(C(=O)NCCc3ccccc3)cc12 (centres undefined)	15%[87.6 µM]	32µM*	5%[87.6 µM]	-6
O=[N+]([O-])c1cc(-c2nc(-c3ccccc3)no2)ccc1N1CCCCC1	10µM*	i	7%	8
Cn1cccc1CN[C@H]1[C@H](O)[C@@H](N2CCCC2)[C@@H]2OC[C@H]1O2	14%[87.6 µM]	25µM*	4%[87.6 µM]	1
O=C(c1ccc2c(c1)OCO2)N1CCN(c2nnc3ccccn23)CC1	-6%	25µM*	12%	13
O=C(CCC1CCCN(S(=O)(=O)c2ccccc2)C1)N1CCc2ccccc2C1 (centres undefined)	0%	22µM*	-9%	11
COc1cc(F)ccc1-c1nccc2c(=O)cc(N3CCOCC3)oc12	31%[87.6 µM]	35µM*	-6%[87.6 µM]	-16
CN(C)C(=O)CNC(=O)c1cccc(-c2ccc(C(F)(F)F)cc2)c1	u	x	1%[12.5 µM]	-4
CN1CCOc2c(C(=O)NCCC(N)=O)cc(-c3ccccc3OC(F)(F)F)cc21	-9%[87.6 µM]	40µM*	-11%[87.6 µM]	-14
O=C1NC2(CCN(CC3CCCC3)CC2)Oc2ccccc21	7%[87.6 µM]	i	1%[87.6 µM]	12
O=C1c2cc(N3CCOCC3)nc(-c3cccc(F)c3)c2CN1CC1CC1	-2%[87.6 µM]	35µM*	5%[87.6 µM]	17
Cc1noc(-c2ccn3c(CNC(=O)c4cccc5[nH]ccc45)nnc3c2)n1	-2%	25µM*	-8%	38
SMILES	SNCA expr inh	KDM5B inh	SNCA viab count	IP6K1 inhibitor
OCC1CN(c2ncccn2)CC12CCN(Cc1cc(Cl)ccc1F)CC2 (centres undefined)	3%	25µM*	-1%	-4
O=C1c2cc(N3CCOCC3)nc(-c3ccccc3)c2CN1Cc1ccccc1	u	32µM*	0%[87.6 µM]	11
Cc1ccccc1Cc1noc(-c2nc(-c3ccc4c(c3)OCO4)no2)n1	u	28µM*	12%	2
Cc1ccc(S(=O)(=O)C(C)C(=O)c2ccc(Br)cc2)cc1 (centres undefined)	x	i	x	x
COc1ccc(-c2ccc(COc3ccc4c(cnn4CCC(=O)O)c3)cc2)c(Cl)c1	3%[87.6 µM]	i	5%[87.6 µM]	4
COc1ccc(-c2noc(-c3nc(Cc4ccccc4)no3)n2)cc1OC	-10%	28µM*	-16%	7
COCCN1Cc2ccc(NCc3ccccc3)nc2C(C)(C(=O)Nc2cccnc2)C1 (centres undefined)	1%[87.6 µM]	32µM*	4%[87.6 µM]	3
Cc1cccc(C)c1NC(=O)Cn1c(=O)n(Cc2ccccc2Cl)c(=O)c2cccnc21	11%	u	4%	13
CCCOc1nccnc1NC1CCN(C(=O)c2ccccn2)CC1	6%	28µM*	1%	4
O=C(N[C@H]1CO[C@H]2[C@@H]1OC[C@@H]2Nc1nccc(-c2cccc(F)c2)n1)c1ccccc1	u	u	4%[87.6 µM]	0
COC[C@@H]1CN(c2cnccn2)C[C@H]1C(=O)NCc1c(C)n[nH]c1C	6%	20µM*	4%	13
Cc1ccc(CNC(=O)C2CCCN(Cc3nc(-c4cccc(C)c4)oc3C)C2)cc1 (centres undefined)	16%	i	2%	9
CCCNC(=O)Cc1csc2nc(C)c(-c3cc(C)n(-c4ccc(Cl)c(Cl)c4)n3)c(=O)n12	-25%	28µM*	-4%	16
COc1ccc(NC(=O)C2CCCN(S(=O)(=O)c3c(C)[nH]c(=O)[nH]c3=O)C2)cc1 (centres undefined)	-18%	i	u	-18
O=C(O)c1ccccc1CSc1ccc(Cl)cc1	x	i	x	x
CN(C(=O)CSc1ncnc2ccccc12)C1CCS(=O)(=O)C1 (centres undefined)	x	i	x	x
C[C@H](O)c1onc(-c2ccccc2)c1C(=O)N1CCCCC1	-21%[87.6 µM]	i	-5%[87.6 µM]	5
Cc1ccc(S(=O)(=O)NC[C@H]2O[C@@H](CC(=O)N3CCN(c4ccccn4)CC3)[C@H](O)[C@@H]2O)cc1	1%	28µM*	1%	-4
O=C(Cc1ccc(F)cc1)N1CCCN(CCc2ccccc2)c2ccccc21	-16%	x	-3%	27
CN(C)C(=O)c1cc(C(C)(C)C)c2cccn2n1	212%[87.6 µM]	i	3%[87.6 µM]	-9
CCCNC(=O)CCC1CCN(c2cc(NCCC)ncn2)CC1	3.2µM*	i	-1%	18
CN1Cc2ccc(NCc3ccccc3)nc2C(C)(C(=O)NCc2cccnc2)C1 (centres undefined)	22%[87.6 µM]	u	5%[87.6 µM]	2
Cc1ccc(CC(=O)NCc2nnc3c(-c4nc(C(C)C)no4)cccn23)cc1	-8%	u	3%	13
Cc1cc(-c2nccc3c(=O)cc(N4CCOCC4)oc23)ccn1	42%[87.6 µM]	u	4%[87.6 µM]	-3
Cc1ccc2c(c1)N(C(=O)CCC(=O)Nc1ccc(F)cc1F)CC(C)O2 (centres undefined)	-15%	i	-2%	-4
O=C(COc1ccccc1)N1CCCC2(C1)Nc1cccnc1NC2=NCc1ccccc1 (centres undefined)	-8%	u	-1%	5
CNC(=O)Cn1c(C)c(Br)c2ccccc21	x	i	x	x
CN1CCN(C(=O)C2CCCN(C3CCN(c4cc(C#N)ccn4)CC3)C2)CC1 (centres undefined)	u	28µM*	-19%	0
Cc1ccc(NC(=O)c2cc3c(N4CCSCC4)nc(C)cn3n2)cc1	-19%	35µM*	-1%	7

Bioassay records as filed in PubChem.
